# According to PubChem BioAssay (NCATS):
# Records with an inconclusive call do not appear. Where a call stands in place of a potency, no number is given. The source made the active and inactive calls. Unless noted, the call rests on the fitted dose curve; in most records, active means well fitted curve in the direction sought with a large enough effect; inconclusive means small, poorly fitted or top-dose-only effect, or another doubt; inactive means no such curve, though single readings can be large; an effect the other way counts as inactive or inconclusive.
# Tests used:
# [1] = target: Luciferin 4-monooxygenase (Photinus pyralis) (UniProt P08659); experiment: Biochemical firefly luciferase enzyme assay for NPC (AID 624030);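 further: purified P. pyralis luciferase at 10 nM with luciferin and ATP substrate; nearly all actives have a fitted effect of over 70% in size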; settings: purified P. pyralis luciferase, luminescence, 5 min; series mostly up to 58.6 µM
# Chain of Luciferin 4-monooxygenase (Photinus pyralis) (P08659 whole entry, looked up): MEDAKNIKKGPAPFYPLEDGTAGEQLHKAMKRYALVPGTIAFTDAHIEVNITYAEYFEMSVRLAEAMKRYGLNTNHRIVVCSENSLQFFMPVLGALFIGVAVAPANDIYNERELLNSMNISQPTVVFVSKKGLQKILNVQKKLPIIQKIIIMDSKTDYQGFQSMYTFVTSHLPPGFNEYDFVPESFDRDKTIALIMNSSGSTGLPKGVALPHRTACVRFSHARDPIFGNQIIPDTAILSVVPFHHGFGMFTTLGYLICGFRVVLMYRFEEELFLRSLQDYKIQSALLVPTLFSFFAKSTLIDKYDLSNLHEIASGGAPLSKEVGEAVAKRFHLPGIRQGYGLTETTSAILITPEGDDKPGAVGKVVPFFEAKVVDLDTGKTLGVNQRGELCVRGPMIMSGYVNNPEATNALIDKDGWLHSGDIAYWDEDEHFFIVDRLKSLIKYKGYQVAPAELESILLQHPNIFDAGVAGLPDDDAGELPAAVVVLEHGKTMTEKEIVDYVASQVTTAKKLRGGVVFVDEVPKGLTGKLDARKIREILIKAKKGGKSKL
# Outline: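 Direct inhibition of firefly luciferase enzyme (10 nM final, 50 mM Tris Acetate) assessed by luminescence within 5 minutes. Percent activity scaled between DMSO and PTC124 positive control, with concentration-effect curves classified by fit quality and response.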
# 7G8 = experiment: qHTS profiling for inhibitors of Plasmodium falciparum proliferation (AID 504749); further: nearly all actives have a fitted effect of over 60% in size; further: potency means the concentration at half of the fitted maximal effect; settings: P. falciparum in erythrocytes, SYBR Green DNA, 72 h; series mostly up to 28.7 µM
# Outline: (§1)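 In a 72 h erythrocytic culture (37 C, humidified, 5% CO2) at 2.5% hematocrit and 0.3% starting parasitemia, compounds were tested; SYBR Green I in detergent lysis buffer stained parasite DNA overnight.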
# CP215 = experiment: as above; settings: P. falciparum in erythrocytes, SYBR Green DNA, 72 h; series mostly up to 28.7 µM
# Outline: as §1
# CP237 = experiment: as above; settings: P. falciparum in erythrocytes, SYBR Green DNA, 72 h; series mostly up to 28.7 µM
# Outline: as §1
# CP262 = experiment: as above; settings: P. falciparum in erythrocytes, SYBR Green DNA, 72 h; series mostly up to 28.7 µM
# Outline: as §1
# CP266 = experiment: as above; settings: P. falciparum in erythrocytes, SYBR Green DNA, 72 h; series mostly up to 28.7 µM
# Outline: as §1
# CP315 = experiment: as above; settings: P. falciparum in erythrocytes, SYBR Green DNA, 72 h; series mostly up to 28.7 µM
# Outline: as §1
# CP325 = experiment: as above; settings: P. falciparum in erythrocytes, SYBR Green DNA, 72 h; series mostly up to 28.7 µM
# Outline: as §1
# Dd2 = experiment: as above; settings: P. falciparum in erythrocytes, SYBR Green DNA, 72 h; series mostly up to 28.7 µM
# Outline: as §1
# FAB9 = experiment: as above; settings: P. falciparum in erythrocytes, SYBR Green DNA, 72 h; series mostly up to 28.7 µM
# Outline: as §1
# HB3 = experiment: as above; settings: P. falciparum in erythrocytes, SYBR Green DNA, 72 h; series mostly up to 28.7 µM
# Outline: as §1
# ICS = experiment: as above; settings: P. falciparum in erythrocytes, SYBR Green DNA, 72 h; series mostly up to 28.7 µM
# Outline: as §1
# JCK = experiment: as above; settings: P. falciparum in erythrocytes, SYBR Green DNA, 72 h; series mostly up to 28.7 µM
# Outline: as §1
# TAB165 = experiment: as above; settings: P. falciparum in erythrocytes, SYBR Green DNA, 72 h; series mostly up to 28.7 µM
# Outline: as §1
# [2] = target: Rap guanine nucleotide exchange factor 3 (Homo sapiens) (UniProt O95398); experiment: Confirmatory qHTS for antagonist of cAMP-regulated guanine nucleotide exchange factor 3 (EPAC1) (AID 1645880); settings: EPAC1 Rap1B-BODIPY-GDP exchange, fluorescence; series mostly up to 115 µM; further: nearly all actives have a fitted effect of over 55% in size
# Chain of Rap guanine nucleotide exchange factor 3 (Homo sapiens) (O95398 whole entry, looked up): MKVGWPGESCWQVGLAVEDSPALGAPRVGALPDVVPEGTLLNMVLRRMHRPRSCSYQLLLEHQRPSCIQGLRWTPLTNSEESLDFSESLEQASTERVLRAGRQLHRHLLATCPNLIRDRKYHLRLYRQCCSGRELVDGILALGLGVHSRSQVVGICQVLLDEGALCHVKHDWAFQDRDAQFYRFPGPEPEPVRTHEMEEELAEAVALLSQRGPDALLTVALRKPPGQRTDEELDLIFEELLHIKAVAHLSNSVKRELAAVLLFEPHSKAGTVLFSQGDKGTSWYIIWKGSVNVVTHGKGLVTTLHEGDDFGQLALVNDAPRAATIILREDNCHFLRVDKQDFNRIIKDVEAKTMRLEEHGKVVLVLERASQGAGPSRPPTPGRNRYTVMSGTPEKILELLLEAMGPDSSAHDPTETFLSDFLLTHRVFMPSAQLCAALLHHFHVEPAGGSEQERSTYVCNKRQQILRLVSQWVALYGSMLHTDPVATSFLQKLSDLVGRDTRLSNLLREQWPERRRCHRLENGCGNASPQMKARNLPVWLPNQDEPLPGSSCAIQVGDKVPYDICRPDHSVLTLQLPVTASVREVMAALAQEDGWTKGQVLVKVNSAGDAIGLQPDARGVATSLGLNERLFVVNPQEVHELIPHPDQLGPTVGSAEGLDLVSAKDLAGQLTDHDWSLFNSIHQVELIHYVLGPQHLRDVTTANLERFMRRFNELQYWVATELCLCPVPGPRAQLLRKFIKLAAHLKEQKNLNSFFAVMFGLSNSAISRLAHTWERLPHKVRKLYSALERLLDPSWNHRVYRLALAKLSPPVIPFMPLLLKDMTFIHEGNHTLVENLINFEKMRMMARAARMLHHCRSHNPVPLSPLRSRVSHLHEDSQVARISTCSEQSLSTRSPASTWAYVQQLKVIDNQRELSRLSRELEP
# Outline: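 Released BODIPY-GDP fluoresces less than Rap1-bound BODIPY-GDP; the signal is followed at 480/540 nm at 5-min intervals over 30 min, after 5 min at room temperature. Reactions contain 100 nM EPAC1, 250 nM RAP1B-BODIPY-GDP and 50 uM GDP; results are normalized to ATA and DMSO.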
# [3] = target: Rap guanine nucleotide exchange factor 3 (Homo sapiens) (UniProt O95398); experiment: Confirmatory qHTS for agonist of cAMP-regulated guanine nucleotide exchange factor 3 (EPAC1) (AID 1645881); settings: EPAC1 Rap1B BODIPY-GDP exchange fluorescence, 100% = cAMP control response; series mostly up to 154 µM;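 further: EPAC1 catalysed release of BODIPY-GDP from Rap1B seen as fluorescence loss; nearly all actives have a fitted effect of over 75% in size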
# [4] = target: Rap guanine nucleotide exchange factor 4 (Homo sapiens) (UniProt Q8WZA2); experiment: Confirmatory qHTS for agonist of cAMP-regulated guanine nucleotide exchange factor 4 (EPAC2) (AID 1645884); settings: EPAC2 GEF activity, Rap1B-BODIPY-GDP fluorescence, percent relative to cAMP agonist control; series mostly up to 154 µM;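 further: nucleotide exchange releases bodipy-GDP from Rap1 and this lowers its fluorescence; nearly all actives have a fitted effect of over 65% in size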
# Chain of Rap guanine nucleotide exchange factor 4 (Homo sapiens) (Q8WZA2 whole entry, looked up, the tested form may be a part): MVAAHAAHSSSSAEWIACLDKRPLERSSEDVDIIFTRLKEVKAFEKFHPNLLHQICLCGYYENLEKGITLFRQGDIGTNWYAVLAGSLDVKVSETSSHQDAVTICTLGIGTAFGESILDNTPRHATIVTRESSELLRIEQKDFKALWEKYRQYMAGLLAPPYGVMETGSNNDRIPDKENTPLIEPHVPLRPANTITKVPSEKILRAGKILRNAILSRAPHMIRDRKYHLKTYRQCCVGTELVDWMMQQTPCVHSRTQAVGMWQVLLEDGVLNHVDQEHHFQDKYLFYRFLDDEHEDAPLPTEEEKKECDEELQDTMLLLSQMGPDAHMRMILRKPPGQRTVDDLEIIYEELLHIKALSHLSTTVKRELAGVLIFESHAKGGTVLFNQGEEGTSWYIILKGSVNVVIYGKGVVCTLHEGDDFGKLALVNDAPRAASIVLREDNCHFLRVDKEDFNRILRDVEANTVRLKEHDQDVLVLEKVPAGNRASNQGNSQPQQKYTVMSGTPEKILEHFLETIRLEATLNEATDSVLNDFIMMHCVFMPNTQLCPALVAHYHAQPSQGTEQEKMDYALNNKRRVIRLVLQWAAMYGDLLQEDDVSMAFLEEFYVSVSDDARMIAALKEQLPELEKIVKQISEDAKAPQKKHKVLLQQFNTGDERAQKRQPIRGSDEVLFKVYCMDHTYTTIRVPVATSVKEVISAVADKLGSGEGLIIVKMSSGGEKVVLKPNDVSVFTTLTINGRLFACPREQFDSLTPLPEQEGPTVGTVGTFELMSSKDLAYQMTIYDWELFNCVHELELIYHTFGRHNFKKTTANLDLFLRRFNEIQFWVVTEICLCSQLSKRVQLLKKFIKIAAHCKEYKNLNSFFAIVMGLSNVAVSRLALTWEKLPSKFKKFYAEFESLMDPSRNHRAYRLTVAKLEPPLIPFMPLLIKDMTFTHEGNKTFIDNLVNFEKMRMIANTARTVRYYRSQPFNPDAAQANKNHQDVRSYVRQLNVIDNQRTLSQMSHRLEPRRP
# [5] = Primary qHTS for inhibitors of nuclear receptor binding SET domain protein 2 (NSD2) in an isogenic RCH-ACV NSD2 p.E1099K mutant (9B) (AID 1645876); settings: RCH-ACV NSD2 E1099K (9B) viability, CellTiter-Glo, 72 h; series mostly up to 44.9 µM; further: nearly all actives have a fitted effect of over 70% in size; further: potency means the concentration at half of the fitted maximal effect
# [6] = Primary qHTS for inhibitors of nuclear receptor binding SET domain protein 2 (NSD2) in an RCH-ACV wild type WT cells (2C) (AID 1645877); settings: RCH-ACV (leukaemia line) NSD2 WT (2C) viability, CellTiter-Glo, 72 h; series mostly up to 44.9 µM; further: nearly all actives have a fitted effect of over 70% in size; further: potency means the concentration at half of the fitted maximal effect
# [7] = qHTS drug screen for cell cycle checkpoint inhibitors in PARPi-resistant BRCA-mutant ovarian cancer cell lines. (AID 1963452; calls by dose curve); settings: PEO1/OlaR viability, CellTiter-Glo luminescence, 96 h, stronger effect = lower value
# Outline: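 PEO1, PEO4 and PEO1/OlaR ovarian cancer cells, 600 per well, exposed 96 h at 37C to a dilution series. Viability read by CellTiter-Glo luminescence, normalized to DMSO and empty wells; activity summarized as Z-AUC.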
smiles,measurement,setting,value
COC(=O)[C@@H]1[C@@H]2C[C@H]3c4[nH]c5ccccc5c4CCN3C[C@@H]2CC[C@@H]1O,Potency,[1],inactive
same,Potency,7G8,inactive
same,Potency,CP215,inactive
same,Potency,CP237,inactive
same,Potency,CP262,inactive
same,Potency,CP266,inactive
same,Potency,CP315,inactive
same,Potency,CP325,inactive
same,Potency,Dd2,inactive
same,Potency,FAB9,inactive
same,Potency,HB3,inactive
same,Potency,ICS,inactive
same,Potency,JCK,inactive
same,Potency,TAB165,inactive
S=C(S)O[C@@H]1C[C@@H]2C[C@H]1[C@@H]1CCC[C@H]21,Potency,[2],inactive
same,outcome,[3],inactive
same,outcome,[4],inactive
CN(C)CCCSC(=N)N,Potency,[2],inactive
same,outcome,[3],inactive
same,outcome,[4],inactive
CCC(=O)N[C@@H]1Cc2ccccc2[C@@H](c2ccccc2)C1,Potency,[2],inactive
same,outcome,[3],inactive
same,outcome,[4],inactive
CNC(=O)[C@H]1O[C@@H](n2cnc3c(NCc4cccc(I)c4)nc(Cl)nc32)[C@H](O)[C@@H]1O,Potency,[5],inactive
same,Potency,[6],inactive
same,Z-AUC,[7],0.981 (inactive)
same,Z-AUC,[7]; measured here: PEO1 parental Z-AUC,0.685
same,Z-AUC,[7]; measured here: PEO4 Z-AUC,0.71
CCOC(=O)C(CCc1ccccc1)NC1CCc2ccccc2N(CC(=O)O)C1=O (stereo not given),Potency,[1],inactive
same,Potency,7G8,7.94 µM (active)
same,Potency,CP215,inactive
same,Potency,CP237,10 µM (active)
same,Potency,CP262,inactive
same,Potency,CP266,inactive
same,Potency,CP315,inactive
same,Potency,CP325,inactive
same,Potency,Dd2,11.2 µM (active)
same,Potency,FAB9,inactive
same,Potency,HB3,inactive
same,Potency,ICS,6.31 µM (active)
same,Potency,JCK,inactive
same,Potency,TAB165,11.2 µM (active)
C[C@@H](C(=O)O)c1ccc(-c2ccccc2)c(F)c1,Potency,[1],inactive
same,Potency,7G8,inactive
same,Potency,CP215,inactive
same,Potency,CP237,inactive
same,Potency,CP262,inactive
same,Potency,CP266,inactive
same,Potency,CP315,inactive
same,Potency,CP325,inactive
same,Potency,Dd2,inactive
same,Potency,FAB9,inactive
same,Potency,HB3,inactive
same,Potency,ICS,inactive
same,Potency,JCK,inactive
same,Potency,TAB165,inactive
CC(C)(C)n1nc(-c2ccc(Cl)cc2)c2c(N)ncnc21,Potency,[5],8.2 µM (active)
same,Potency,[6],16.4 µM (active)
Cc1ccc(-c2nn(C(C)(C)C)c3ncnc(N)c23)cc1,Potency,[5],7.31 µM (active)
same,Potency,[6],11.6 µM (active)
